An excerpt weighted towards active compounds, which were near 19% of everything screened.
SARS PLP yeast – SARS-CoV PLP inhibition in yeast; actives 0.19% (n = 330,000); AID 485353; S. cerevisiae expressing SARS-CoV PLpro, growth rescue; Potency, µM (titrated, usually from 32.9 µM), usual class: activators; calls by dose curve; further: nearly all actives have a fitted effect of over 55% in size
AMA1-RON2 inh – AMA1-RON2 (P. falciparum) interaction inhibition; Potency, µM (doses to about 58.2 µM), most hits filed as inhibitors; AID 720542; AlphaScreen AMA1-biotinylated RON2 peptide binding; actives 0.2% (n = 360,000); further: nearly all actives have a fitted effect of over 45% in size
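AMA1 (3D7) with his tag at 25 nM final met compounds first, then biotinylated RON2 peptide at 25 nM; detection used donor plus acceptor beads, 10 µg/mL apiece, read by AlphaScreen after 30 min at room temperature.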
Pf growth 48h – P. falciparum growth inhibition at 48 hours (one generation). P. falciparum luciferase growth in erythrocytes, 48 h. Potency, µM (top dose mostly 28.7 µM), usual class: inhibitors. actives 5.9% (n = 310,000)
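Luciferase-expressing parasites in RBCs, 2% Hct / 0.1% parasitemia final; RPMI 1640 + 0.5% Albumax; 37 C, 5% CO2, one generation; luminescence read-out, lower signal = inhibition.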
Cycloheximide cs – counter-screen hit for Shiga toxin inhibitors, cycloheximide. cell reporter, cycloheximide protein synthesis inhibition counterscreen. max response, %. actives 12% (n = 300,000). AID 2314; in the data active means max response mostly above about 13%, no sharp cut-off; inactive means mostly below about 14%; further: read at 38.3 µM for the half of the compounds with a filed dose
Shiga toxin inh – inhibitors of Shiga toxin in Vero cells | actives 9.2% (n = 290,000) | inhibition, % at 38.7 µM | Vero cells, Shiga toxin protein synthesis inhibition reporter; in the data active means inhibition mostly above about 28%, no sharp cut-off; inactive means mostly below about 43%
Pf growth 96h – inhibits malaria parasite growth, 96 h. P. falciparum luciferase reporter growth, 96 h. Potency, µM (doses to about 28.7 µM), most hits filed as inhibitors. actives 6.9% (n = 320,000). AID 504834
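Erythrocytes infected with luciferase-expressing P. falciparum were dispensed at 2% hematocrit and 0.05% parasitemia (final), then incubated with compounds 96 hours at 37 C in 5% CO2. Luminescence after detection reagent addition reported growth.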
Each line names hits and unclear results; the compound was inactive in the other large screens. Unless noted, the call rests on the fitted dose curve; in most records, active means well fitted curve in the direction sought with a large enough effect; inconclusive means small, poorly fitted or top-dose-only effect, or another doubt; inactive means no such curve, though single readings can be large; an effect the other way counts as inactive or inconclusive.

CC(C)Oc1ccc(CNC(=O)CC(c2ccccc2)c2cc(Cl)ccc2O)cc1 (centres undefined)	Pf growth 48h inconclusive, Pf growth 96h inconclusive
CC1(C)CC(NS(=O)(=O)c2ccc(S(N)(=O)=O)cc2)CC(C)(C)N1	none (no result: AMA1-RON2 inh)
C/C(=N\NC(=O)c1cccnc1)c1ccc(C)c([N+](=O)[O-])c1	none
O=C(CSc1ccccc1)NC1CCCCCCC1	Cycloheximide cs 40.2, Shiga toxin inh 61.7
O=C(NC(=S)NCCc1ccccn1)c1ccccc1	Cycloheximide cs 58, Shiga toxin inh 95
C[C@H]1CCC[C@@]2(O[C@H](CCO)C[C@H](O)[C@H]2O)O1	none (no result: SARS PLP yeast, Pf growth 48h, Cycloheximide cs, Shiga toxin inh, Pf growth 96h)
O=C(CSc1ncnc2c1sc1ccccc12)Nc1ccc(Br)cc1	Pf growth 96h 13.1µM
Cn1cc([N+](=O)[O-])c(C(=O)Nc2ccn(C34CC5CC(CC(C5)C3)C4)n2)n1	Cycloheximide cs 15.3
CCC(=O)Nc1nc(-c2ccccc2)ns1	Cycloheximide cs 32, Shiga toxin inh 61
COc1cc(/C=N/N=C2/NC(=O)C(Cc3ccccc3)S2)ccc1O (centres undefined)	Cycloheximide cs 33, Shiga toxin inh 99, Pf growth 96h inconclusive
Cn1c(=O)c2c(nc(N3CCc4ccccc4C3)n2C)n(C)c1=O	none
O=C(COc1ccc(Cl)cc1Cl)N(c1ccccn1)C1CCCCC1	Pf growth 48h inconclusive, Cycloheximide cs 30
Cn1nc(-c2ccccc2)c(-c2nc(-c3ccccc3Cl)no2)c1Cl	none (no result: Pf growth 48h)
O=C(N/N=C/c1ccccc1Br)C1CC1	none
CC1CCC2(CC1)NC(=O)N(CC(=O)c1cn(CCC#N)c3ccccc13)C2=O (centres undefined)	Pf growth 96h inconclusive
COc1ccccc1C1=NOC(CN2C(=O)c3ccccc3S2(=O)=O)C1 (centres undefined)	Cycloheximide cs 53, Shiga toxin inh 146
Cc1ccc(NC(=O)C2Oc3ccccc3OC2C)cc1 (centres undefined)	Cycloheximide cs 15
Cc1ccc(CNC(=O)/C=C/c2ccc(S(=O)(=O)NCc3ccco3)cc2)cc1	Cycloheximide cs 21.1, Shiga toxin inh 40.1, Pf growth 96h inconclusive
COC(=O)c1cc(S(=O)(=O)C(C)C)c(S(C)=O)s1 (centres undefined)	Pf growth 48h inconclusive, Cycloheximide cs 14, Pf growth 96h inconclusive
COc1ccc(C(=O)Nc2cccc3ccccc23)cc1	Cycloheximide cs 21, Pf growth 96h inconclusive
O=C(NNC(=O)c1ccc(Cl)s1)c1csc(N2CCOCC2)n1	none (no result: Cycloheximide cs, Shiga toxin inh)
CNC(=O)CSc1nnc(-c2ccco2)n1-c1cccc(OC)c1	Pf growth 96h 2.1µM
CC(C)(C)c1ccc(C(=O)NCC(=O)N/N=C/c2ccccc2OCC(=O)O)cc1	none
CC1Nc2ncnc(N3CCOCC3)c2N(Cc2ccc(Cl)cc2)C1=O (centres undefined)	Pf growth 48h inconclusive, Pf growth 96h inconclusive (no result: Cycloheximide cs, Shiga toxin inh)
Cc1cc(=O)c(C(=O)O)c(C)n1-c1ccccc1	none (no result: SARS PLP yeast, Pf growth 48h, Cycloheximide cs, Shiga toxin inh, Pf growth 96h)
N#Cc1nc(-c2ccco2)oc1N1CCCC1	none (no result: Pf growth 96h)
Cc1ccc(C(=O)Nc2ncnc3sc4c(c23)CCCCC4)cc1	Pf growth 96h inconclusive (no result: Pf growth 48h)
CC1CCN(C2=NC(=O)/C(=C/c3ccccc3F)S2)CC1	Cycloheximide cs 38, Shiga toxin inh 68
O=C(Oc1ccc(/C=N/NC(=O)c2ccccc2F)cc1)c1ccccc1	Cycloheximide cs 27, Shiga toxin inh 83, Pf growth 96h inconclusive
CCOc1ccc(/C=C2\SC(=O)N(c3ccc(O)cc3)C2=O)cc1OC	Cycloheximide cs 20
Cc1ccc(S(=O)(=O)NC(CC(C)C)C(=O)N2CCN(C/C=C/c3ccccc3)CC2)cc1 (centres undefined)	Pf growth 48h 8.3µM, Pf growth 96h inconclusive (no result: Cycloheximide cs, Shiga toxin inh)
CCOC(=O)C1(Cc2cccc(F)c2)CCN(C(=O)c2ccoc2C)CC1	Pf growth 48h 10.4µM, Cycloheximide cs 11.6
CCC1C(=O)NCCN1C(=O)c1cccc(OC2CCN(S(=O)(=O)N(C)C)CC2)c1 (centres undefined)	Cycloheximide cs 38.4
CCCc1n(CC)c2ccccc2[n+]1CC(O)COC1CCCCC1 (centres undefined)	Pf growth 48h inconclusive
COc1cccc(N2CCN(C(=O)/C=C/c3ccco3)CC2)c1	Pf growth 48h inconclusive, Cycloheximide cs 41, Pf growth 96h inconclusive
CCOC(=O)c1c(NC(=O)CSc2nnc(-c3c[nH]c4ccccc34)n2CCOC)sc2c1CCCC2	Pf growth 48h 7.4µM, Pf growth 96h 9.3µM
CN1CCc2c(sc(NC(=O)c3cc(Cl)sc3Cl)c2C(N)=O)C1	Pf growth 48h inconclusive, Cycloheximide cs 25.4, Shiga toxin inh 30.2, Pf growth 96h inconclusive
Cc1cc(C)c(C)c(S(=O)(=O)NCC(=O)N2CCCC2)c1C	none
CCOc1cc(N2CCOCC2)c(OCC)cc1NC(=O)c1ccc(OC)c(S(=O)(=O)N2CCOCC2)c1	none (no result: Pf growth 48h, Cycloheximide cs, Shiga toxin inh, Pf growth 96h)
COc1ccc(C(=O)[C@H]2[C@H]3C(=O)N(c4ccccc4)C(=O)[C@H]3C3C=CC=NN32)cc1 (some centres undefined)	Pf growth 48h 16.5µM
O=C(OCC(=O)N1CCN(C(=O)c2ccco2)CC1)c1cc(-c2ccco2)nc2ccccc12	AMA1-RON2 inh 21µM, Pf growth 96h inconclusive
NC(=O)CC(NC(=O)Cc1ccc(Br)cc1)c1ccc(N2CCC(N3CCCC3)CC2)c([N+](=O)[O-])c1 (centres undefined)	none
CC(=O)c1ccc(NC(=O)C2CCN(S(=O)(=O)c3cccc4nonc34)CC2)cc1	none
CN1CCC(N(C)S(=O)(=O)c2ccc(NC(=O)COc3ccc(F)cc3)cc2)CC1	Pf growth 48h inconclusive, Pf growth 96h inconclusive (no result: Cycloheximide cs, Shiga toxin inh)
COc1ccc(NC(=O)Cc2coc3cc(C)ccc23)cn1	Shiga toxin inh 68.6, Pf growth 96h inconclusive
COc1ccccc1N1C(=O)c2ccc(C(=O)Nc3nccs3)cc2C1=O	none
COc1ccc(C(=O)CN2C3=NCCCN3c3ccccc32)cc1OC	none
O=C(NC(=S)Nc1ccccc1N1CCOCC1)c1ccc(-c2ccccc2F)o1	Pf growth 96h 15µM
COC(C[C@@H](O)C[C@@H](O)COCc1ccccc1)OC	none
COC(=O)c1ccccc1NC(=O)c1cc(C)no1	Pf growth 48h inconclusive
COc1cccc(Nc2ncnc3nc[nH]c23)c1	Cycloheximide cs 15.6, Shiga toxin inh 50.3, Pf growth 96h inconclusive
CC#CCCCC(=O)Nc1cccc(C(=O)O)c1	Cycloheximide cs 25, Shiga toxin inh 82, Pf growth 96h 10µM
CC1(C(=O)Nc2cnc3ccccc3c2)CCN1C(=O)CC(c1ccccc1)c1ccccc1 (centres undefined)	none (no result: SARS PLP yeast, Pf growth 48h, Cycloheximide cs, Shiga toxin inh, Pf growth 96h)
Clc1ccc2[nH]c3c(c2c1)CNCC3	Pf growth 96h inconclusive
CCn1nc(C)c(/C=N/NC(=O)c2c[nH]c3ccccc23)c1C	Cycloheximide cs 49.9, Shiga toxin inh 39.9
COc1cccc(-c2nnc(SCC(=O)N3CCOCC3)o2)c1	Cycloheximide cs 22, Pf growth 96h 12µM
O=C(NCC1COc2ccccc2O1)c1cccc(S(=O)(=O)N2CCOCC2)c1 (centres undefined)	Pf growth 96h inconclusive (no result: Cycloheximide cs, Shiga toxin inh)

Compound activity as filed in PubChem BioAssay.
